Shown are actives, neighbours in structure and some others; about 3.5% of the full set was active somewhere.
MITF inh: MITF inhibitors, primary screen, biochemical, AlphaScreen, human | Microphthalmia-associated transcription factor (Homo sapiens), O75030 | AlphaScreen MITF homodimerization, bead proximity signal | inhibition, % at 2.6 µM | 650,000 compounds, 0.91% hits; in the data active means inhibition above about 50%;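 further: 0% = vehicle wells with protein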
Target sequence (O75030 whole entry, looked up): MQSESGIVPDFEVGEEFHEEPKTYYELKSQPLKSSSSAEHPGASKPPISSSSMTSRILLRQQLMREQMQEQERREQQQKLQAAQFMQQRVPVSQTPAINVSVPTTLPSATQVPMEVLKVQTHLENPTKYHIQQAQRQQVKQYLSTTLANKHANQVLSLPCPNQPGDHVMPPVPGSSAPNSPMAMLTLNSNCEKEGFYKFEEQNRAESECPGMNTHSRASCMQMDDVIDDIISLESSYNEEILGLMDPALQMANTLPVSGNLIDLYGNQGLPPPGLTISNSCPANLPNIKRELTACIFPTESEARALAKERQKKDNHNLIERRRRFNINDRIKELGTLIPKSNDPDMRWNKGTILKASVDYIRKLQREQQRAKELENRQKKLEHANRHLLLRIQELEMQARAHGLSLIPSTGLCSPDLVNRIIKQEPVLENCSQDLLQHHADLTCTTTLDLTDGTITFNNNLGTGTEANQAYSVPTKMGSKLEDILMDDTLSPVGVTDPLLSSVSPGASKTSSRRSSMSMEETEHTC
TEAD-YAP block: TEAD-YAP interaction inhibition, primary screen, TEAD-YAP interaction inhibitor project, luminescence, HEK-TIYL cells | TEAD-Gal4/YAP UAS-luciferase luminescence | inhibition, % at 9.12 µM | 640,000 compounds, 1.4% hits; in the data active means inhibition above about 32%;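 further: 0% = median of test compound wells and 100% = reference inhibitor wells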
GPR151 activ: activators of human GPR151, primary screen, cell-based, PathHunter beta-arrestin, luminescence; PathHunter beta-arrestin GPR151 cells; AID 1508602, 2020; 650,000 compounds, 1% hits; activation, % at 11.2 µM; in the data active means activation above about 4.9%;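 further: 0% = median of compound wells and 100% = cells with positive control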
FBW7 act: FBW7 E3 ligase activators, primary screen, biochemical, AlphaScreen, human; AlphaScreen FBW7–phospho-cyclin E peptide binding, activator screen; normalized activity (activation), % at 26.1 µM; 650,000 compounds, 0.13% hits; AID 1259310, 2017; in the data active means normalized activity above about 1.9%;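 further: purified mutant Fbw7 with reduced substrate affinity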
GPR151 confirm: GPR151 activators, triplicate retest, confirmation, cell-based, PathHunter beta-arrestin, luminescence; GPR151 PathHunter beta-arrestin cells, 90 min; % of EA-reagent control over plate median; AID 1508609, 2020; shares compounds with GPR151 activ; activation, % at 11.2 µM; 6,700 tested, under 10 active;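 active means mean percent activation across replicates above the confirmation screen cutoff of 4.91%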
GPR119 counter: GPR119 activators in beta-arrestin cells, counter-screen for GPR151 activator project, cell-based, PathHunter beta-arrestin, luminescence, triplicate; 90 min; 0 = compound-well median, 100 = enzyme-acceptor control; shares compounds with GPR151 activ; activation, % at 11.2 µM; AID 1508611, 2020; 6,700 compounds, 0.3% hits;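 active means mean percent activation in the counterscreen above 29.09%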;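 further: counterscreen on off-target GPR119 to flag nonselective hits from the GPR151 activator screen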
* hit, by the source's call; ! = repeats disagree.

What do the screens show for `N#CC1=C(N)OC(c2ccccc2)=C(n2cnc([N+](=O)[O-])c2)C1c1cccnc1` (centres undefined)?
MITF inh: -5; TEAD-YAP block: 2; GPR151 activ: 8.2*; FBW7 act: 0; GPR151 confirm: -1; GPR119 counter: -4

What do the screens show for `COc1ccccc1CNC(=O)CC1C(=O)NCCN1CCC(C)C` (centres undefined)?
MITF inh: 2; TEAD-YAP block: 0; GPR151 activ: 5.8*; FBW7 act: 0; GPR151 confirm: 0; GPR119 counter: 0

Results for CC1=C(C(=O)OCC(C)C)C(c2ccc3c(c2)OCO3)NC(=O)N1 (centres undefined) ?
MITF inh: 11; TEAD-YAP block: -2; GPR151 activ: 5.9*; FBW7 act: 0; GPR151 confirm: 0; GPR119 counter: 5

Results for COc1cc(Nc2cc(-c3ccc(C(N)=O)cc3)nc(N)n2)cc(OC)c1OC ?
MITF inh: 6; TEAD-YAP block: -3; GPR151 activ: 12*; FBW7 act: 0; GPR151 confirm: 2; GPR119 counter: -3

Results for COC(=O)c1cc(Nc2cccc(F)c2)c2cccc(OC)c2n1 ?
MITF inh: -14; TEAD-YAP block: 4; GPR151 activ: 7.9*; FBW7 act: 0; GPR151 confirm: 0; GPR119 counter: -3

What do the screens show for `COc1ccccc1-n1c(SCC(=O)Nc2ccc(C(C)=O)cc2)nc2cccnc21`?
MITF inh: -12; TEAD-YAP block: 4; GPR151 activ: -1; FBW7 act: 0

What do the screens show for `COc1ccc(O)c(/C=N/NC(=O)c2cc([N+](=O)[O-])cc([N+](=O)[O-])c2)c1`?
MITF inh: 20; TEAD-YAP block: -9; GPR151 activ: 7.0*; FBW7 act: 0; GPR151 confirm: -1; GPR119 counter: -10

What do the screens show for `Cc1ccc(C(O)(C(=O)NN(C(=O)c2ccc(Br)o2)c2ccccc2)c2ccc(C)cc2)cc1`?
MITF inh: 4; TEAD-YAP block: 9; GPR151 activ: -1; FBW7 act: 0

What do the screens show for `CCOc1ccc(/C=C2\C(=O)NC(=S)N(CC)C2=O)c2ccccc12`?
MITF inh: 14; TEAD-YAP block: 8; GPR151 activ: -2; FBW7 act: 0

How did O=C(CC1C(=O)NCCN1Cc1ccc2ccccc2c1)NC1CCOCC1 (centres undefined) do in these assays?
MITF inh: 7; TEAD-YAP block: 10; GPR151 activ: 0; FBW7 act: 0

How did COc1ccc(/C=C/C(=O)Nc2cccc3ccccc23)cc1 do in these assays?
MITF inh: 2; TEAD-YAP block: -27; GPR151 activ: -1; FBW7 act: 0

Results for O=C(CSc1nnc(NC(=O)C23CC4CC(CC(C4)C2)C3)s1)NCc1ccccc1 ?
MITF inh: 14; TEAD-YAP block: 6; GPR151 activ: 2; FBW7 act: 0

What do the screens show for `CCc1ccc(NC(=O)C(=O)NCCN2CCN(Cc3ccc(Br)cc3)CC2)cc1`?
MITF inh: 6; TEAD-YAP block: 0; GPR151 activ: -1; FBW7 act: 1

What do the screens show for `N/C(=N\OC(=O)CCC1CCCC1)c1ccc(Cl)cc1`?
MITF inh: 17; TEAD-YAP block: 2; GPR151 activ: 6.0*; FBW7 act: 0; GPR151 confirm: 1; GPR119 counter: 7

What do the screens show for `Cc1ccc(CN2CCCC(C(=O)N3CCCCC3)C2)cc1` (centres undefined)?
MITF inh: 34; TEAD-YAP block: 6; GPR151 activ: 1; FBW7 act: 0

Results for O=C1NCC(O)=C1C=NCCO ?
MITF inh: 11; TEAD-YAP block: 3; GPR151 activ: 6.2*; FBW7 act: 0; GPR151 confirm: 1; GPR119 counter: 3

What do the screens show for `NC(=O)c1cc(NC(=O)c2ccco2)ccc1N1CCCCC1`?
MITF inh: -5; TEAD-YAP block: -40; GPR151 activ: 6.5*; FBW7 act: 0; GPR151 confirm: 0; GPR119 counter: 10

Results for CC(=O)c1c(C)[nH]c(C(=O)OCC(=O)NCc2cccs2)c1C ?
MITF inh: -5; TEAD-YAP block: -14; GPR151 activ: 0; FBW7 act: 0

How did O=C(c1ccc2c(c1)OCO2)N1CCCCCC1 do in these assays?
MITF inh: 16; TEAD-YAP block: -1; GPR151 activ: 1; FBW7 act: 0

What do the screens show for `CC(C)N1CCN(c2ccc(Oc3cc(Nc4ccccc4C(N)=O)c(C(F)(F)F)cn3)cc2)CC1`?
MITF inh: 12; TEAD-YAP block: 14; GPR151 activ: -1; FBW7 act: 1

Results for NC(N)=NC(N)=Nc1cccc([N+](=O)[O-])c1 ?
MITF inh: 5; TEAD-YAP block: -4; GPR151 activ: 1; FBW7 act: 0

What do the screens show for `CCN=C1S/C(=C/c2ccc(-c3ccc(Cl)cc3C(=O)O)o2)C(=O)N1CC`?
MITF inh: -1; TEAD-YAP block: -1; GPR151 activ: 0; FBW7 act: 0

Results for Cc1ccc(OCCNC(=O)Cc2cccc3ccccc23)cc1 ?
MITF inh: 3; TEAD-YAP block: -3; GPR151 activ: 0; FBW7 act: 0

How did CC(=O)N1CCC(N(C(=O)C2CCN(c3ccc(C(F)(F)F)cn3)CC2)C2CC2)CC1 do in these assays?
MITF inh: 16; TEAD-YAP block: -3; GPR151 activ: 5.5*; FBW7 act: 0; GPR151 confirm: -1; GPR119 counter: -3

How did CCOc1cc(C=C(C(=O)OC)C(=O)OC)ccc1OCc1ccc([N+](=O)[O-])cc1 do in these assays?
MITF inh: 5; TEAD-YAP block: 14; GPR151 activ: 5.2*; FBW7 act: 0; GPR151 confirm: 1; GPR119 counter: 10

How did COc1ccc(OC)c(C(C)NC(=O)c2ccccc2Cl)c1 (centres undefined) do in these assays?
MITF inh: 11; TEAD-YAP block: 5; GPR151 activ: 15*; FBW7 act: 0; GPR151 confirm: 1; GPR119 counter: 15

What do the screens show for `CN1C(=O)[C@H]2CN(Cc3ccc4ncccc4c3)CCN2C(=O)[C@@H]1CO`?
MITF inh: 7; TEAD-YAP block: -9; GPR151 activ: -2; FBW7 act: 1

What do the screens show for `C=CCC1C=CCC(CC=C)N1C(=O)c1ccccc1[N+](=O)[O-]` (centres undefined)?
MITF inh: -4; TEAD-YAP block: 1; GPR151 activ: 9.2*; FBW7 act: 0; GPR151 confirm: 0; GPR119 counter: -2
